# Of roughly 7,900 targets only a part is listed; those with a hit were picked by preference. About 0.6% of all pairs of compound and target were hits. Unmarked numbers belong to inactive results.
# Experiments:
# Assay in all cases: log2 fold change, soluble protein after heating vs DMSO (PISA); higher = thermal stabilisation; K562 cells, 10 uM, 30 min; active = over 0.2 and 3.5 SD of the protein, either way, in both replicates (recomputed)
# bafetinib = compound: Cc1ccc(NC(=O)c2ccc(CN3CC[C@H](N(C)C)C3)c(C(F)(F)F)c2)cc1Nc1nccc(-c2cncnc2)n1 [bafetinib]
# Method in brief: (§1)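 K562 cells at 2×10^6 cells/mL were given 10 μM compound for 30 min. Aliquots then went through 3 min of heating across 48°C-58°C, were pooled, and were extracted in PBS with 0.5% NP-40 at 4°C, and the supernatant after 21,000xg for 90 min was quantified by TMTpro 16plex LC-MS/MS with channel sums equalised. Thermal stability relative to control samples, from duplicates, is given as log2 fold change.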
# [1] = compound: Cc1cccc(CC(=O)N2CCc3c2ccc(-c2cn(C)c4ncnc(N)c24)c3F)n1
# Method in brief: as §1
# nilotinib = compound: Cc1cn(-c2cc(NC(=O)c3ccc(C)c(Nc4nccc(-c5cccnc5)n4)c3)cc(C(F)(F)F)c2)cn1 [nilotinib]
# Method in brief: as §1
# [2] = compound: Cc1nc(Nc2n[nH]c3c2CN(C(=O)N[C@H](CN(C)C)c2ccccc2)C3(C)C)c2sccc2n1
# Method in brief: as §1
# dasatinib = compound: Cc1nc(Nc2ncc(C(=O)Nc3c(C)cccc3Cl)s2)cc(N2CCN(CCO)CC2)n1 [dasatinib]
# Method in brief: as §1
# [3] = compound: Cc1ncc(-c2ccnc(Nc3ccc(S(C)(=O)=O)cc3)n2)n1C(C)C
# Method in brief: as §1
# [4] = compound: Cn1cc(-c2ccc3c(c2)CCN3C(=O)Cc2cccc(C(F)(F)F)c2)c2c(N)ncnc21
# Method in brief: as §1
# [5] = compound: Cn1cc(-c2ccc3nnc(C(F)(F)c4ccc5ncccc5c4)n3n2)cn1
# Method in brief: as §1
# tipifarnib = compound: Cn1cncc1[C@@](N)(c1ccc(Cl)cc1)c1ccc2c(c1)c(-c1cccc(Cl)c1)cc(=O)n2C [tipifarnib]
# Method in brief: as §1
# mubritinib = compound: FC(F)(F)c1ccc(/C=C/c2nc(COc3ccc(CCCCn4ccnn4)cc3)co2)cc1 [mubritinib]
# Method in brief: as §1
# UniProt Q92560, sequence (Q92560 whole entry, looked up): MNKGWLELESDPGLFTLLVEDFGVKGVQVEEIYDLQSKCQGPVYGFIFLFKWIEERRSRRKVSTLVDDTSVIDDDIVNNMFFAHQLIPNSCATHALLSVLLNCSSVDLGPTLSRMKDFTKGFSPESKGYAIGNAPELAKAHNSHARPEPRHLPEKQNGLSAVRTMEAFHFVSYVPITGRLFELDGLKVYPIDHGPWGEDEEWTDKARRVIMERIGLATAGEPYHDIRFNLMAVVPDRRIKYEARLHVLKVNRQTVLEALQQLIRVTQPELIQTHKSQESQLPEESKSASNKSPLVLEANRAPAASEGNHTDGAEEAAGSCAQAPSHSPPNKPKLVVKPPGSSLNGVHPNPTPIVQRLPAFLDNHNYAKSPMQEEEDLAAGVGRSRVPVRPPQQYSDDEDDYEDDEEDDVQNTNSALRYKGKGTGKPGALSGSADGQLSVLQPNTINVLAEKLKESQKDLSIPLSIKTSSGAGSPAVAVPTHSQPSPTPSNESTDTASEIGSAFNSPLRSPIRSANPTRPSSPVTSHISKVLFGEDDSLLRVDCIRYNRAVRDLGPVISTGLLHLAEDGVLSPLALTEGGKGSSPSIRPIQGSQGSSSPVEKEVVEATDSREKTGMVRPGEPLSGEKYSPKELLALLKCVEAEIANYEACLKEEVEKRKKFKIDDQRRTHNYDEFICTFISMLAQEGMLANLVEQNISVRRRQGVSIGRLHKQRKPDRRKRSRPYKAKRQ
# UniProt Q15057, sequence (Q15057 whole entry, looked up): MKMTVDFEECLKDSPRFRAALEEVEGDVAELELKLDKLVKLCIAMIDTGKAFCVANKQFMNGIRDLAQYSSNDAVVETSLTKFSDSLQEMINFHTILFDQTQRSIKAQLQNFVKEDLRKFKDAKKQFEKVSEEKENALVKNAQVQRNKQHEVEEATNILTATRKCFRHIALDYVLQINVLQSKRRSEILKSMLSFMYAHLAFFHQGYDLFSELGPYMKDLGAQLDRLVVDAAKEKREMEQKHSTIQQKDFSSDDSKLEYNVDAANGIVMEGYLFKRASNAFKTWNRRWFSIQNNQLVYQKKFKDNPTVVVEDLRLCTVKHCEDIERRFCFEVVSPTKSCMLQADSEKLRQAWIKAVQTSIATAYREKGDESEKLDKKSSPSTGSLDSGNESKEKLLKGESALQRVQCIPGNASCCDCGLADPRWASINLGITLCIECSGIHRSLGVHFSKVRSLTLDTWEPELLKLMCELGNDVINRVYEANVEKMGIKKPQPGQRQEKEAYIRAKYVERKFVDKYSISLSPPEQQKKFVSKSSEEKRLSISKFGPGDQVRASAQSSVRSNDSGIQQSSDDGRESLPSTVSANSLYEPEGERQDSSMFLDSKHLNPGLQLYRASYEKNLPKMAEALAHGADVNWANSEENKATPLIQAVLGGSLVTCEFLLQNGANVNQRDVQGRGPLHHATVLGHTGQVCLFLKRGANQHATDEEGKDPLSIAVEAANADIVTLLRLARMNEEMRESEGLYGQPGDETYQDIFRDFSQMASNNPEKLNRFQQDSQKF
# UniProt Q9NSY1, sequence (Q9NSY1 whole entry, looked up): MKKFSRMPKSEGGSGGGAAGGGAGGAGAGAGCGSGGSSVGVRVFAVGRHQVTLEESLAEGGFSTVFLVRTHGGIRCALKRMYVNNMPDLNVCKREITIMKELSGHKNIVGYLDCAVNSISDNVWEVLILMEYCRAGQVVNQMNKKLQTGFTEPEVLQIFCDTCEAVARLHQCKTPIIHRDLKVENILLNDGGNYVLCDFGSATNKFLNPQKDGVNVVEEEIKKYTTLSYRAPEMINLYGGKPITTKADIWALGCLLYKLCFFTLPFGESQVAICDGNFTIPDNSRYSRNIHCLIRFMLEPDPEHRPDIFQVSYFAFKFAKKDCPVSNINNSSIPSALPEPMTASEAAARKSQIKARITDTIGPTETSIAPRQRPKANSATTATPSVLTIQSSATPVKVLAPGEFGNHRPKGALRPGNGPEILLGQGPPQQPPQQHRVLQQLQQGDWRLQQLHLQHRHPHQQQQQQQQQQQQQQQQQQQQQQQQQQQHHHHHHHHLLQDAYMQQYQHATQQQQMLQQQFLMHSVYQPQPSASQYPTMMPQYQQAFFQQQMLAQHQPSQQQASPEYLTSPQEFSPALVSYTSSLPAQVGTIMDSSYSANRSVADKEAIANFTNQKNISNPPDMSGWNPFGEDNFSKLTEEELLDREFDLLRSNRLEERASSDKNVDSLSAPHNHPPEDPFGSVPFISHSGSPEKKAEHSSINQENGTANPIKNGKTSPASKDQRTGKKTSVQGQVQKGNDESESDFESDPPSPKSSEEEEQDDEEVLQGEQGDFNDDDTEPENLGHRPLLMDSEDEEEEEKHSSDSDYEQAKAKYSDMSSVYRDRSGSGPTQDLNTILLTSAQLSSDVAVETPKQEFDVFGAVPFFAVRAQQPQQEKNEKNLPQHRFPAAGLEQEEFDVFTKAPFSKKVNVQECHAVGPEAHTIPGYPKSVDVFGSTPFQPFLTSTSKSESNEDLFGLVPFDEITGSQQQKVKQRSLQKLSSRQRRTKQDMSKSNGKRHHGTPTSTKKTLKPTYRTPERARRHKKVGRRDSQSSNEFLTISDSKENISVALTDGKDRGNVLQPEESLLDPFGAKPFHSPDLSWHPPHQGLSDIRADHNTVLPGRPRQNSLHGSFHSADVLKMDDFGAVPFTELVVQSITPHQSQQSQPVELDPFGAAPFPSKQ
# UniProt O60488, sequence (O60488 whole entry, looked up): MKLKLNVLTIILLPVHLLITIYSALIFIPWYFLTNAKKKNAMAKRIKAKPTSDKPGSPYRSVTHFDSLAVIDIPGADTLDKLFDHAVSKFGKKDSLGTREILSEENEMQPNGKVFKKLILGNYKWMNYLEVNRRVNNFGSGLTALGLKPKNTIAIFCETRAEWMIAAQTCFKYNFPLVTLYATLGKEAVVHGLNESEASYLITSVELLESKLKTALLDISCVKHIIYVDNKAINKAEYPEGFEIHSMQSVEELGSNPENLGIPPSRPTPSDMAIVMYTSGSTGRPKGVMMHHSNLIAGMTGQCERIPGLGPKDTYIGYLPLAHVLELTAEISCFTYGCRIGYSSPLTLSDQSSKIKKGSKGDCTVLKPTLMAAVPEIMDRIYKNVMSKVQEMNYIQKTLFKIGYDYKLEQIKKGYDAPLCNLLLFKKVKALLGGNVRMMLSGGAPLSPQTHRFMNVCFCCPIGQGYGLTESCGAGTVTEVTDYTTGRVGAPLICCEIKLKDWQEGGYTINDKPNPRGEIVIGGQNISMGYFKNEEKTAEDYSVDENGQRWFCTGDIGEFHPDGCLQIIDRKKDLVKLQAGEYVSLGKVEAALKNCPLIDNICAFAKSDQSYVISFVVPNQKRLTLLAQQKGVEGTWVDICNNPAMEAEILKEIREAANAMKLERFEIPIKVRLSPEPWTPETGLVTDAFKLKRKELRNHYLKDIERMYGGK
# UniProt P52895, sequence (P52895 whole entry, looked up): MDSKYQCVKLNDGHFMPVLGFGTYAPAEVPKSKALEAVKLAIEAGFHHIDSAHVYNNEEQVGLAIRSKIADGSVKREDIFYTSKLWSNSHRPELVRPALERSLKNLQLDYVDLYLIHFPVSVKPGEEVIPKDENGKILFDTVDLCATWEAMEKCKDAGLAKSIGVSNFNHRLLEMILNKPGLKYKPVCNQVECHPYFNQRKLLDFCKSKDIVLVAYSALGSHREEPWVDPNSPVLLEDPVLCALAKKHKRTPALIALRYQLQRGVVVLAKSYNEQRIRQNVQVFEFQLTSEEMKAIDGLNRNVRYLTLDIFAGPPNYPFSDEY
# UniProt Q9BTT0, sequence (Q9BTT0 whole entry, looked up): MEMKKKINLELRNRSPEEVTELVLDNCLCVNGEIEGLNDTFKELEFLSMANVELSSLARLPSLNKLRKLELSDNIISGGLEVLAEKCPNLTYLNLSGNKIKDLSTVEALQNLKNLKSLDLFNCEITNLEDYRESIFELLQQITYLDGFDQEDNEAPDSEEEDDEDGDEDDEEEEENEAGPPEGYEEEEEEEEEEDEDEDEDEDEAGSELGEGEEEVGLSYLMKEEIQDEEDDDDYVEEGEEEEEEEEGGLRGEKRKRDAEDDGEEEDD
# UniProt Q9NUQ2, sequence (Q9NUQ2 whole entry, looked up): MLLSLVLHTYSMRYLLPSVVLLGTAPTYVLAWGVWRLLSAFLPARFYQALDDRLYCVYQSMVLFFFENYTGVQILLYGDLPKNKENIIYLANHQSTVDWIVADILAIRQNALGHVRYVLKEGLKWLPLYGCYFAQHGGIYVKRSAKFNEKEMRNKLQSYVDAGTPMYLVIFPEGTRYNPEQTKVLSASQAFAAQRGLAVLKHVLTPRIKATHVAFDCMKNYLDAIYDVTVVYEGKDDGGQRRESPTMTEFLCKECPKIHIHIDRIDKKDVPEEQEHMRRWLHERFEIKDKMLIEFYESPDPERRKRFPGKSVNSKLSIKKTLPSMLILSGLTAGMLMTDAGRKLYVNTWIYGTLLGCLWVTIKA
# UniProt Q8N6H7, sequence (Q8N6H7 whole entry, looked up): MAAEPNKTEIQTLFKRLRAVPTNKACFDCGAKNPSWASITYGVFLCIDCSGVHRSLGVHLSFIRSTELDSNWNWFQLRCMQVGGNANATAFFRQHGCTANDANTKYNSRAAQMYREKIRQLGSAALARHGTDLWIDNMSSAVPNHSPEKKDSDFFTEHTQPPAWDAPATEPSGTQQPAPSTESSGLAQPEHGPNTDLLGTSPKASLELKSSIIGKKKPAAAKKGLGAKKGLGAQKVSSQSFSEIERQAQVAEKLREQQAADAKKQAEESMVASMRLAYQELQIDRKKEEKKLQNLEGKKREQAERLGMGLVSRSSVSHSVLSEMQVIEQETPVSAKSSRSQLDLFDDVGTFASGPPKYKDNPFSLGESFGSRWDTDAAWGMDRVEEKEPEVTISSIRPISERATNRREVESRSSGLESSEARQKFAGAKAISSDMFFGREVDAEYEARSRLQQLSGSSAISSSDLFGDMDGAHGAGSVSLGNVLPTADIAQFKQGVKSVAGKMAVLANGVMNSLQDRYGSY
# UniProt P53680, sequence (P53680 whole entry, looked up): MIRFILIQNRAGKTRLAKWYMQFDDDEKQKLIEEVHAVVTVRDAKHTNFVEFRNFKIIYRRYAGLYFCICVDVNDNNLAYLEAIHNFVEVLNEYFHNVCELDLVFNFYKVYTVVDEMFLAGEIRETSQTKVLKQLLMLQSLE
Target,log2 fold change (bafetinib),log2 fold change [1],log2 fold change (nilotinib),log2 fold change [2],log2 fold change (dasatinib),log2 fold change [3],log2 fold change [4],log2 fold change [5],log2 fold change (tipifarnib),log2 fold change (mubritinib)
APPL1 (UniProt Q9UKG1),-0.013,-0.092,-0.046,0.161,-0.003,0.002,0.03,-0.001,-0.051,-0.029
AKR1C2 (UniProt P52895),0.103,-0.111,0.029,-0.057,-0.012,0.028,-0.07,0.223,0.271,-0.06
ARMC8 (UniProt Q8IUR7),0.021,-0.026,-0.036,0.038,-0.082,-0.008,-0.019,-0.112,0.007,-0.053
ANP32E (UniProt Q9BTT0),0.04,0.146,-0.061,-0.123,0.053,-0.104,0.013,0.027,0.001,-0.047
ALDH18A1 (UniProt P54886),-0.206,0.071,-0.3,-0.15,-0.133,0.042,-0.202,-0.128,-0.141,-0.561 (active)
AHCYL1 (UniProt O43865),-0.009,-0.135,0.006,0.029,0.005,0.116,0.041,0.041,-0.014,-0.055
ARFGAP2 (UniProt Q8N6H7),-0.006,-0.008,-0.045,-0.063,-0.096,0.035,-0.024,-0.024,-0.059,0.041
AP2S1 (UniProt P53680),0.023,-0.01,-0.019,-0.009,-0.011,-0.082,-0.057,0.004,-0.04,-0.001
AARSD1 isoform 3 (UniProt Q9BTE6),0.009,0.065,-0.013,-0.038,-0.062,0.031,-0.004,0.002,0.022,0.064
ACAP2 (UniProt Q15057),0.093,0.052,-0.006,-0.05,-0.04,0.051,-0.073,-0.051,-0.097,0.016
ATP7B (UniProt P35670),-0.009,-0.032,0.006,-0.017,-0.153,0.087,0.015,0.001,0.019,-0.079
ATIC (UniProt P31939),0.067,0.058,0.158,-0.033,0.022,-0.006,0.104,0.048,-0.047,0.206 (active)
AGPAT5 (UniProt Q9NUQ2),-0.133,0.021,0.008,0.04,-0.058,-0.035,0.09,0.045,0.02,0.014
ARL1 (UniProt P40616),0.114,0.205,-0.174,-0.017,-0.131,0.096,0.055,0.019,-0.123,-0.046
BMP2K (UniProt Q9NSY1),0.037,-0.107,-0.067,0.534 (active),0,0.34,-0.016,-0.036,0.016,-0.042
ARL6IP6 (UniProt Q8N6S5),-0.096,0.024,-0.027,0.019,0.098,0.036,0.012,-0.186,-0.054,0.04
ALDH1B1 (UniProt P30837),0.03,-0.018,0.003,0.014,-0.113,0.131,0.022,0.034,-0.018,0.059
ARL3 (UniProt P36405),-0.024,-0.029,0.011,0.006,0.001,-0.003,0.022,-0.018,-0.034,0.029
ARGLU1 (UniProt Q9NWB6),0.165,-0.058,0.184,-1.13 (active),0.146,-0.027,-0.046,-0.031,0.043,-0.057
BPHL (UniProt Q86WA6),-0.005,0.002,-0.032,-0.034,-0.032,-0.021,0.082,0.009,0.032,-0.008
B4GALT1 (UniProt P15291),-0.062,0.009,0.066,-0.025,-0.083,0.021,-0.005,0.04,0.153,0.029
ACSF3 (UniProt Q4G176),-0.13,-0.105,0.084,0.135,-0.073,0.022,-0.278,-0.02,0.062,-0.433 (active)
ARFGAP1 (UniProt Q8N6T3),-0.041,-0.009,-0.015,-0.193,-0.097,-0.004,-0.003,0.008,-0.036,-0.022
ATP12A isoform 2 (UniProt P54707),0.026,0.011,0.02,-0.007,0.022,0.007,0.066,0.04,0.016,0.018
ACSL4 (UniProt O60488),-0.021,-0.014,-0.027,-0.063,-0.222,0.087,0.05,0.115,-0.134,-0.078
BAP1 (UniProt Q92560),0.252,-0.071,0.007,0.053,-0.031,0.006,-0.086,-0.064,0.076,-0.201
ATP9B (UniProt O43861),-0.042,-0.042,-0.147,-0.149,-0.067,0.038,0.037,-0.096,0.121,0.069

# From the supplement of paper PMC10849652
